Results from PubChem BioAssay.
Where “and” joins values, the source holds several entries; their conditions need not be identical. Equal values may be shown once. Inconclusive results are not listed. Calls of active or inactive are those of the source.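 The calls were made as follows, unless noted: active = normalized viability below 100% at a tested concentration; inactive = the rest.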

Experiments:
[1] = SU-DIPG-VI glioma cell viability, MIPE4.0 library, CellTiter-Glo luminescence, qHTS (AID 1347066; cut-off not given, nearly all actives have AC50 up to about 30 µM;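 also: cells exposed to compound for 48 hours before readout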); settings: CellTiter-Glo ATP luminescence
[2] = sensitizers of A549 cells to miR-34 induction, primary screen, imaging, A549 dox-inducible miR-34, nuclei and caspase counts (AID 1347080;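 active = compounds whose cell count with miR-34 switched on is under 0.7 times the count with it off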); settings: A549 miR-34 inducible, Hoechst nuclei count, 48 h
[3] = survival rescue of mitochondrial mutant cells in low glucose, primary screen, MELAS cybrids, Rieske KO mouse fibroblasts, CellTiter-Glo (AID 1508586;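 active = mean z-score across replicates of 1.96 or higher in either the MELAS or the Rieske mutant cell line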;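 also: z relative to plate mean and SD of compound and empty wells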)
[4] = biological target: NAD(+) hydrolase SARM1 (Homo sapiens) (UniProt Q6SZW1); assay: SARM1 TIR NADase inhibitors, cell lysate, NAD-Glo luminescence (AID 1508614;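 active = compound whose remaining NAD level is above about 45 nM, limit read from the data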;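 also: higher remaining NAD means stronger inhibition of SARM1 NADase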); settings: SAM-TIR HEK293T lysate NADase, at 1 µM, stronger effect = higher value
[5] = biological target: Mitogen-activated protein kinase 7 (Homo sapiens) (UniProt Q13164); assay: ERK5 transactivation activators in reporter cells, primary screen, cell-based, HTS (AID 1508626;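 active = luciferase signal above three times the same-plate solvent-only control wells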;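 also: luciferase driven by Gal4-ERK5 fusion binding five Gal4 sites before minimal TATA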); settings: HeLa Gal4-ERK5 transactivation, 18 h, at 5 µM, stronger effect = higher value
[6] = viability rescue of complex I mutant cybrids, primary screen, cell-based, galactose medium, ATP luminescence (AID 1645843;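 active = z-score of at least 1.8 in each of two replicates, scored against plate mean and spread of sample wells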;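 also: positive z means more ATP and so rescue of galactose-driven cybrid death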); settings: complex I mutant cybrid cells, 72 h, stronger effect = higher value
[7] = SU-DIPG-XXV glioma cell viability, MIPE5.0 library, qHTS (AID 1347068; cut-off not given, nearly all actives have IC50 up to about 30 µM)
[8] = phospholipid biosynthesis inhibitors in animal cells, primary screen, cell-based, LOPAC library, screen 4 (AID 1347384; call rule not given here); settings: phospholipid biosynthesis inhibition screen, at 10 µM
[9] = LFS_MB_P medulloblastoma growth inhibition, cell-based, chromothripsis tumors, cisplatin or BGB combos (AID 1671449; in the data active = inhibition above about 80%;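 also: cells exposed for 96 hours; 0% = vehicle DMSO and 100% = killing by high DMSO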); settings: LFS_MB_P medulloblastoma cells
[10] = HDN33 neuroblastoma growth inhibition, cell-based, chromothripsis tumors, cisplatin or BGB combos (AID 1671450; in the data active = inhibition above about 80%;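 also: cells exposed to compound for four days; 0% = vehicle DMSO and 100% = cell killing by high DMSO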); settings: HDN33 neuroblastoma cells, stronger effect = higher value
[11] = ICB984 medulloblastoma cell growth inhibition, synergistic combos for chromothripsis tumors, cisplatin or BGB combos (AID 1671451; call rule not given here;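 also: cells exposed for 96 hours before readout; 0% = vehicle DMSO and 100% = killing by high DMSO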); settings: ICB984 medulloblastoma cells, drug combinations, stronger effect = higher value
[12] = LFS_MB_1R medulloblastoma cell growth inhibition, synergistic combos for chromothripsis tumors, cisplatin or BGB combos (AID 1671452; in the data active = inhibition above about 80%;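 also: cells exposed for 96 hours before readout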); settings: LFS_MB_1R medulloblastoma cells, stronger effect = higher value
[13] = HTB85 osteosarcoma cell growth inhibition, synergistic combos for chromothripsis tumors, BGB or cisplatin IC20 combos (AID 1671453; in the data active = inhibition above about 80%;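 also: cells exposed for 96 hours before readout; 0% = vehicle DMSO and 100% = high DMSO killing control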); settings: HTB85 osteosarcoma cells, drug combinations, stronger effect = higher value
[14] = CRL2098 osteosarcoma cell growth inhibition, synergistic combos for chromothripsis tumors, BGB or cisplatin IC20 combos (AID 1671454; in the data active = inhibition above about 80%;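 also: cells exposed for 96 h before readout; 0% = vehicle DMSO and 100% = killing by high DMSO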); settings: CRL2098 osteosarcoma cells, drug combinations, stronger effect = higher value
[15] = HD-MB03 medulloblastoma cell growth inhibition, synergistic combos for chromothripsis tumors, BGB or cisplatin IC20 combos (AID 1671455; in the data active = inhibition above about 83%;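 also: 0% = vehicle DMSO and 100% = high DMSO as cytotoxic control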); settings: HD-MB03 medulloblastoma cells, stronger effect = higher value
[16] = JHH-DIPG-1 glioma cell viability, MIPE5.0 library, CellTiter-Glo luminescence, qHTS (AID 1347067; cut-off not given, nearly all actives have AC50 up to about 26 µM;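 also: cells exposed to compound for 48 hours before readout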); settings: JHH-DIPG-1 glioma viability, CellTiter-Glo ATP luminescence
[17] = modifiers of HSF1 nuclear foci, imaging, Selleck Cancer Library (AID 1347162; in the data active = plate-normalised HSF1 focus index below about 0.46); settings: human cells, at 10 µM; SSMD: measured here: HSF1 foci SSMD mean; cell count: measured here: cell number; plate-normalised HSF1 focus index: stronger effect = lower value
[18] = ovarian cancer cell viability with rucaparib, profiling panel, oncology-focused library, rucaparib conditional (AID 1508598); settings: patient-derived ovarian cancer cells, CellTiter-Glo viability, 144 h, stronger effect = lower value
[19] = stronger effect = lower value, cell number ratio, induced over uninduced
[20] = measured here: relative caspase fold change +Dox/-Dox
[21] = measured here: total cells with miR-34 induction, stronger effect = lower value
[22] = measured here: total cells without miR-34 induction
[23] = MELAS cybrid survival, CellTiter-Glo 48 h, stronger effect = higher value
[24] = Rieske KO mouse fibroblast survival, CellTiter-Glo 72 h
[25] = measured here: combination with BGB IC40, at 0.05 µM

Mitogen-activated protein kinase 7 (Homo sapiens), sequence (Q13164 whole entry, looked up, the tested form may be a part): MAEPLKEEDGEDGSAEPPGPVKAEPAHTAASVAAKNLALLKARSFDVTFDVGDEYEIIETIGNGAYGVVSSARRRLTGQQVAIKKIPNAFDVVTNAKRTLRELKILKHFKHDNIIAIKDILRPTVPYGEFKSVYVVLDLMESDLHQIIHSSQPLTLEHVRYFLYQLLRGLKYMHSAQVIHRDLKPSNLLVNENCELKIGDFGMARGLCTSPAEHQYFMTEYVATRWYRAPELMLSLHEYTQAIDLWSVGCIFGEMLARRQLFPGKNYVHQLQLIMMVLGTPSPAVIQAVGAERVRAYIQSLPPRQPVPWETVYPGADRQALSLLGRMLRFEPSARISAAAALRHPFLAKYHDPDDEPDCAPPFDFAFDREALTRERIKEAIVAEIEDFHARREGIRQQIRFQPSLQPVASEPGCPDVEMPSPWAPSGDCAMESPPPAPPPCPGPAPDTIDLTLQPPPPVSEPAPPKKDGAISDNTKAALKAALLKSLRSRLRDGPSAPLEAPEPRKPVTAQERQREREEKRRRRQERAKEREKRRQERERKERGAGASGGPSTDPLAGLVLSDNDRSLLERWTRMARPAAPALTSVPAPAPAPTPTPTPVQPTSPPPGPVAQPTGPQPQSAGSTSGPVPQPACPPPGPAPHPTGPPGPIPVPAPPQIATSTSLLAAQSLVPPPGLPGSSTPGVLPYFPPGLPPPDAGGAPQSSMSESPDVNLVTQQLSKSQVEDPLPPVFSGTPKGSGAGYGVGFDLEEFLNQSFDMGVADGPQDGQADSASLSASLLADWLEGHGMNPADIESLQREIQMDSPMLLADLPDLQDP
NAD(+) hydrolase SARM1 (Homo sapiens), sequence (Q6SZW1 whole entry, looked up, the tested form may be a part): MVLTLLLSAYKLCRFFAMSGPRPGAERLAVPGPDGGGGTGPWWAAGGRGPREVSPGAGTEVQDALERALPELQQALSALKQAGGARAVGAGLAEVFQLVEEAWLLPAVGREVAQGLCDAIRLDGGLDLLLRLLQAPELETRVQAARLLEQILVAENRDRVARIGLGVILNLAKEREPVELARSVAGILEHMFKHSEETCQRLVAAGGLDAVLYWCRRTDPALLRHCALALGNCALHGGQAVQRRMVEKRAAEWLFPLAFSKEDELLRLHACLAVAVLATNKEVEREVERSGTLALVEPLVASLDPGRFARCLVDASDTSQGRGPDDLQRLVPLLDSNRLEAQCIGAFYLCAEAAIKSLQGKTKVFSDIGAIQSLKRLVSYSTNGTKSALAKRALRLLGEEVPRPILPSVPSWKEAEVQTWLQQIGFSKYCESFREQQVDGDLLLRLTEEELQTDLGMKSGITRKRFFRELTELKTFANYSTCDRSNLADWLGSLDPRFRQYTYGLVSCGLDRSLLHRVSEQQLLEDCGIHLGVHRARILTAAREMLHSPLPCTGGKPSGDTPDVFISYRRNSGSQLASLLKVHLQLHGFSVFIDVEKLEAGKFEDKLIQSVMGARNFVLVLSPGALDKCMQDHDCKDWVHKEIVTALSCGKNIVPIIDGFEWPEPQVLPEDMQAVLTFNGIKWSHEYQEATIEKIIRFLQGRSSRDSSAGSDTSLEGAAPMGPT

Cc1onc(-c2ccccc2)c1C(=O)N[C@@H]1C(=O)N2[C@@H]1SC(C)(C)[C@@H]2C(=O)O
outcome [1]: inactive
fold change [2, 19]: 0.877 (inactive)
fold change [2, 20]: 6.72
cell count [2, 21]: 9940
cell count [2, 22]: 11300
z-score [3, 23]: 0.677 (inactive) and 0.0608 (inactive)
z-score [3, 24]: -0.0856 and 0.018
remaining NAD [4]: 10 nM (inactive)
luciferase signal [5]: 64 AU (inactive)
z-score [6]: 0.945 (inactive)

Cc1cccc(N(C)C(=S)Oc2ccc3ccccc3c2)c1
outcome [1]: inactive
outcome [7]: inactive
fold change [2, 19]: 0.98 (inactive) and 0.897 (inactive) and 0.793 (inactive)
fold change [2, 20]: 1.24 and 1.29 and 1.54
cell count [2, 21]: 8090 and 8100 and 9280
cell count [2, 22]: 8260 and 9020 and 11700
z-score [3, 23]: -0.305 (inactive) and 0.185 (inactive)
z-score [3, 24]: 0.765 and 0.376
remaining NAD [4]: 10 nM (inactive)
luciferase signal [5]: 112 AU (inactive)

Cc1oncc1C(=O)Nc1ccc(C(F)(F)F)cc1
outcome [1]: inactive
outcome [7]: inactive
outcome [8]: inactive
z-score [3, 23]: -0.557 (inactive) and -0.339 (inactive) and -0.166 (inactive)
z-score [3, 24]: 0.617 and 0.893 and 0.301
remaining NAD [4]: 10 nM (inactive)
luciferase signal [5]: 120 AU (inactive)
z-score [6]: 1.22 (inactive) and 1.26 (inactive) and 0.055 (inactive)
inhibition ([9]; at 0.5 µM, stronger effect = higher value): -30.3% (inactive)
inhibition ([9]; measured here: combination with BGB IC20, at 0.005 µM): -32.3%
inhibition ([9]; measured here: combination with BGB IC40, at 0.005 µM): -17.1%
inhibition [9, 25]: -23.8%
inhibition ([9]; measured here: combination with cisplatin, at 0.5 µM, stronger effect = higher value): -32.5%
inhibition ([9]; measured here: combination with cisplatin, at 5 µM, stronger effect = higher value): 34.4%
inhibition ([10]; BGB combo, at 5 µM): 22.1%
inhibition ([10]; at 0.5 µM): -14.7% (inactive)
inhibition ([10]; cisplatin combo, at 5 µM): 36.7%
inhibition ([10]; measured here: with BGB IC20 combination, at 0.5 µM): 2.4%
inhibition ([10]; measured here: with cisplatin IC20 combination, at 0.5 µM): -16.7%
inhibition ([10]; single agent, at 5 µM): 48%
inhibition ([11]; BGB IC20 combo, at 0.005 µM): 16.5%
inhibition ([11]; BGB IC40 combo, at 0.005 µM): -7.12%
inhibition ([11]; BGB IC40 combo, at 0.05 µM): 33.8%
inhibition ([11]; at 0.5 µM): -22.9% (inactive)
inhibition ([11]; cisplatin combo, at 0.05 µM): 31.4%
inhibition ([11]; cisplatin combo, at 0.5 µM): -18.9%
inhibition ([11]; cisplatin combo, at 5 µM): -28.5%
inhibition ([11]; measured here: 5 uM single agent, at 5 µM): 9.62%
inhibition ([12]; at 0.5 µM): -18.1% (inactive)
inhibition [12, 25]: -48.9%
inhibition ([12]; measured here: combination with cisplatin, at 0.5 µM): -43.1%
inhibition ([12]; measured here: combination with cisplatin, at 5 µM): -31%
inhibition ([13]; at 0.5 µM): -9.93% (inactive)
inhibition ([13]; measured here: with BGB IC20, at 0.5 µM): -10.4%
inhibition ([13]; measured here: with BGB IC20, at 5 µM): 14.1%
inhibition ([13]; measured here: with cisplatin IC20, at 0.5 µM): -18.2%
inhibition ([13]; measured here: with cisplatin IC20, at 5 µM): 0.987%
inhibition ([13]; single agent, at 5 µM): 24.3%
inhibition ([14]; at 0.5 µM): -47.6% (inactive)
inhibition ([14]; measured here: combination with BGB at IC20, at 0.5 µM): -10.4%
inhibition ([14]; measured here: combination with cisplatin at IC20, at 0.5 µM): -126%
inhibition ([15]; at 0.5 µM): 1.82% (inactive)
inhibition ([15]; measured here: combo with BGB at IC20, at 0.5 µM): -13.1%
inhibition ([15]; measured here: combo with cisplatin at IC20, at 0.5 µM): 15.3%

CN1[C@@H]2CC[C@H]1CC(OC(=O)c1c[nH]c3ccccc13)C2 (stereo not given in full)
outcome [1]: inactive
fold change [2, 19]: 0.918 (inactive) and 0.888 (inactive)
fold change [2, 20]: 1.65 and 1.61
cell count [2, 21]: 8920 and 10100
cell count [2, 22]: 9710 and 11400
z-score [3, 23]: 0.412 (inactive)
z-score [3, 24]: 0.0805
remaining NAD [4]: 10 nM (inactive)
z-score [6]: -0.025 (inactive) and 0.755 (inactive)

CC[C@@]1(O)C(=O)OCc2c1cc1n(c2=O)Cc2cc3c(CN(C)C)c(O)ccc3nc2-1
outcome [1]: inactive
AC50 [16]: 4.17 µM (active)
SSMD [17]: -8.15
cell count [17]: 6870
plate-normalised HSF1 focus index [17]: 0.582 (inactive)
outcome [8]: inactive
z-score [3, 23]: -0.568 (inactive) and -2.28 (inactive) and -2.25 (inactive)
z-score [3, 24]: 0.849 and -0.703 and -1.06
viability ([18]; at 0.000305 µM, OCI-C5x cells, with rucaparib 10 µM, 100% = cells with rucaparib alone): 104% (inactive)
viability ([18]; at 0.000305 µM, OCI-C5x cells, without rucaparib): 104% (inactive)
viability ([18]; at 0.000305 µM, OCI-P5x cells, with rucaparib 20 µM, 100% = cells with rucaparib alone): 94.2% (active)
viability ([18]; at 0.000305 µM, OCI-P5x cells, without rucaparib): 107% (inactive)
viability ([18]; at 0.00122 µM, OCI-C5x cells, with rucaparib 10 µM, 100% = cells with rucaparib alone): 89.3% (active)
viability ([18]; at 0.00122 µM, OCI-C5x cells, without rucaparib): 92.9% (active)
viability ([18]; at 0.00122 µM, OCI-P5x cells, with rucaparib 20 µM, 100% = cells with rucaparib alone): 83.1% (active)
viability ([18]; at 0.00122 µM, OCI-P5x cells, without rucaparib): 79.7% (active)
viability ([18]; at 0.00488 µM, OCI-C5x cells, with rucaparib 10 µM, 100% = cells with rucaparib alone): 83.9% (active)
viability ([18]; at 0.00488 µM, OCI-C5x cells, without rucaparib): 62.6% (active)
viability ([18]; at 0.00488 µM, OCI-P5x cells, with rucaparib 20 µM, 100% = cells with rucaparib alone): 64.6% (active)
viability ([18]; at 0.00488 µM, OCI-P5x cells, without rucaparib): 49.2% (active)
viability ([18]; at 0.0195 µM, OCI-C5x cells, with rucaparib 10 µM, 100% = cells with rucaparib alone): 61.6% (active)
viability ([18]; at 0.0195 µM, OCI-C5x cells, without rucaparib): 46.1% (active)
viability ([18]; at 0.0195 µM, OCI-P5x cells, with rucaparib 20 µM, 100% = cells with rucaparib alone): 51.1% (active)
viability ([18]; at 0.0195 µM, OCI-P5x cells, without rucaparib): 31.5% (active)
viability ([18]; at 0.0781 µM, OCI-C5x cells, with rucaparib 10 µM, 100% = cells with rucaparib alone): 43.7% (active)
viability ([18]; at 0.0781 µM, OCI-C5x cells, without rucaparib): 22.5% (active)
viability ([18]; at 0.0781 µM, OCI-P5x cells, with rucaparib 20 µM, 100% = cells with rucaparib alone): 31.5% (active)
viability ([18]; at 0.0781 µM, OCI-P5x cells, without rucaparib): 11.7% (active)
viability ([18]; at 0.313 µM, OCI-C5x cells, with rucaparib 10 µM, 100% = cells with rucaparib alone): 31% (active)
viability ([18]; at 0.313 µM, OCI-C5x cells, without rucaparib): 10.3% (active)
viability ([18]; at 0.313 µM, OCI-P5x cells, with rucaparib 20 µM, 100% = cells with rucaparib alone): 10.6% (active)
viability ([18]; at 0.313 µM, OCI-P5x cells, without rucaparib): 4.1% (active)
viability ([18]; at 1.25 µM, OCI-C5x cells, with rucaparib 10 µM, 100% = cells with rucaparib alone): 11.2% (active)
viability ([18]; at 1.25 µM, OCI-C5x cells, without rucaparib): 7.82% (active)
viability ([18]; at 1.25 µM, OCI-P5x cells, with rucaparib 20 µM, 100% = cells with rucaparib alone): 3.74% (active)
viability ([18]; at 1.25 µM, OCI-P5x cells, without rucaparib): 1.56% (active)
viability ([18]; at 5 µM, OCI-C5x cells, with rucaparib 10 µM, 100% = cells with rucaparib alone): 4.91% (active)
viability ([18]; at 5 µM, OCI-C5x cells, without rucaparib): 4% (active)
viability ([18]; at 5 µM, OCI-P5x cells, with rucaparib 20 µM, 100% = cells with rucaparib alone): 5.99% (active)
viability ([18]; at 5 µM, OCI-P5x cells, without rucaparib): 4.13% (active)
remaining NAD [4]: 10 nM (inactive)
z-score [6]: -1.13 (inactive) and -1.87 (inactive) and -2.38 (inactive)
